From PubChem BioAssay (EPA / NIEHS)
The source made the active and inactive calls. Rule for the calls: active = hit-call score of the fitted dose curve at least 0.9, where 1 is the maximum; inactive = score below 0.9.

Assay: APR_HepG2_NuclearSize_24hr: Apredica 24-hour HepG2 Assay for Nuclear Size (AID 2282907)
Conditions: high-content imaging, actives raise or lower the signal
Method: APR_HepG2_24hr is a cell-based, multiplexed-readout assay that uses HepG2, a human liver cell line, with measurements taken at 24 hours after chemical dosing in a 384-well plate.APR_HepG2_NuclearSize_24hr is one of 10 assay component(s) measured or calculated from the APR_HepG2_24hr assay. It is designed to make measurements of cell phenotype, a form of morphology reporter, as detected with fluorescence intensity signals by HCS Fluorescent Imaging technology.Data from the assay component APR_HepG2_NuclearSize_24hr was analyzed into 1 assay endpoint. This assay endpoint, APR_HepG2_NuclearSize_24hr, was analyzed with bidirectional fitting relative to DMSO as the negative control and baseline of activity. Using a type of morphology reporter, measures of all nuclear dna for gain or loss-of-signal activity can be used to understand the signaling at the nuclear-level. Furthermore, this assay endpoint can be referred to as a primary readout, because this assay has produced multiple assay endpoints where this one serves a signaling function. To generalize the intended target to other relatable targets, this assay endpoint is annotated to the cell morphology intended target family, where the subfamily is organelle conformation.
Cells were treated with dimethyl sulfoxide (DMSO) as a solvent control at a final concentration of 0.5% v/v or with compounds in DMSO with a resulting final DMSO concentration of 0.5% v/v. Compound treatment was done at concentrations of 0.39, 0.78, 1.56, 3.12, 6.24, 12.5, 25, 50, 100, and 200 uM in duplicate on each plate. Cells were treated with compounds for 1, 24, or 72 hr. Carbonyl […] m-chloro-phenylhydrazone (CCCP) and taxol were used as positive controls for mitochondrial function and cytoskeletal stability, respectively; DMSO served as the negative control for this experiment. Cells were fixed by the direct addition of 50 uL formaldehyde in Hank's Balanced Salt Solution (HBSS) to a final concentration of 3.7%. After incubation in the fixation medium for 30 min at room temperature (293-298 K), cells were rinsed twice with HBSS and treated with cell permeabilization buffer (16 uL of 0.5% Triton X-100) for 10 min at room temperature (293-298 K) before labeling. For mitochondrial membrane potential and mitochondrial measurements, pre-fixed cells were incubated with 50 uL of MitoTracker Red CMXRos (Invitrogen) at a concentration of 250 nM for 30 min before fixation. In the remaining cases, post-fixed cells were labeled by incubation with a multiplexed mixture of primary antibodies in HBSS for 60 min at room temperature (293-298 K) to detect immunoreactivity of c-Jun (1:500), phospho-histone H3 (1:100), phospho-histone H2A.x (1:200), p53 (1:400), alpha-tubulin (1:200) and Hoechst 33342 (2 ug/mL). Cells were labeled for multiplexed imaging on two separate plates: a) Hoechst 33342, MitoTracker Red, phospho-histone H3, and alpha-tubulin, and b) Hoechst 33342, phospho-histone H2A.x, and c-Jun. A final rinse with HBSS (50 uL) was performed before analysis. The primary and secondary antibodies for the proteins were phospho-histone H3 (rabbit anti-phospho-histone H3 and FITC-donkey anti-rabbit IgG), phospho-histone H2A.x (mouse anti-phospho-histone H2A.x and FITC-donkey anti-mouse IgG), c-Jun (rabbit anti-phospho-c-Jun and Cy3-donkey anti-rabbit IgG), p53 (sheep anti-p53 and Cy5-donkey anti-sheep IgG), alpha-tubulin (mouse anti-alpha-tubulin and Cy5-donkey anti-mouse IgG). These antibodies are available as the CellCiphr HepG2 assay kit (Millipore).Digital images of each well were captured using a Cellomics ArrayScan VTI (Thermo Scientific Cellomics) (0.8 NA objective, 0.63x optical coupler, and XF-93 filter set) at 20x magnification. The images were acquired using the autofocus feature of the ArrayScan instrument, which entails the following steps. First, the camera focuses on channel 1 (Hoechst 33342), where nuclei are identified. Second, a Z offset of 1 um is used for capturing mitochondria (MitoTracker Red). […]

Row | Structure (SMILES) | outcome | AC50
1 | Nc1c(Cl)c(Cl)nc(C(=O)O)c1Cl | inactive | –
2 | COC(=O)NS(=O)(=O)c1ccc(N)cc1 | inactive | –
3 | Clc1nc(Cl)nc(Nc2ccccc2Cl)n1 | inactive | –
4 | COP(=S)(OC)Oc1ccc([N+](=O)[O-])c(C)c1 | inactive | –
5 | CC1(C)C(C(=O)OC(C#N)c2cccc(Oc3ccccc3)c2)C1(C)C (stereo not given) | inactive | –
6 | COCc1cnc(C2=NC(C)(C(C)C)C(=O)N2)c(C(=O)O)c1 (stereo not given) | inactive | –
7 | CC(C)(C)C(=O)C(Oc1ccc(Cl)cc1)n1cncn1 (stereo not given) | inactive | –
8 | CCC(C)n1c(=O)[nH]c(C)c(Br)c1=O (stereo not given) | inactive | –
9 | N#CN=C1SCCN1Cc1ccc(Cl)nc1 | inactive | –
10 | CNC(=O)N(C)c1nnc(C(C)(C)C)s1 | inactive | –
11 | Cc1nc(N(C)C)nc(OC(=O)N(C)C)c1C | inactive | –
12 | CCCC(=NOCC)C1=C(O)CC(CC(C)SCC)CC1=O (stereo not given) | inactive | –
13 | CC(C)N1C(=O)c2ccccc2NS1(=O)=O | inactive | –
14 | CS(=O)(=O)c1cc(C(F)(F)F)ccc1C(=O)c1cnoc1C1CC1 | inactive | –
15 | C=CCOC(=O)C(C)(C)OC(=O)c1cc(-n2c(=O)cc(C(F)(F)F)n(C)c2=O)ccc1Cl | inactive | –
16 | CCCCOCN(C(=O)CCl)c1c(CC)cccc1CC | inactive | –
17 | CN/C(=N\[N+](=O)[O-])NCc1cnc(Cl)s1 | inactive | –
18 | CSC(=O)c1c(C(F)F)nc(C(F)(F)F)c(C(=O)SC)c1CC(C)C | inactive | –
19 | COCC(C)N(C(=O)CCl)c1c(C)csc1C (stereo not given) | inactive | –
20 | O=c1n(Cl)c(=O)n(Cl)c(=O)n1Cl | inactive | –

Row | Structure (SMILES) | outcome | AC50
21 | CCOc1nc(C(Cl)(Cl)Cl)ns1 | inactive | –
22 | COC(=O)N(C(=O)N1CO[C@@]2(C(=O)OC)Cc3cc(Cl)ccc3C2=N1)c1ccc(OC(F)(F)F)cc1 | inactive | –
23 | C=C(C)CN(CC)c1c([N+](=O)[O-])cc(C(F)(F)F)cc1[N+](=O)[O-] | inactive | –
24 | COP(=O)(OC)O/C(C)=C/C(=O)N(C)C | inactive | –
25 | O=C(O)c1c(Cl)ccc2cc(Cl)cnc12 | inactive | –
26 | CCOP(=S)(OCC)Oc1nc(Cl)n(C(C)C)n1 | inactive | –
27 | Nc1cnn(-c2ccccc2)c(=O)c1Cl | inactive | –
28 | OC(c1ccc(Cl)cc1)(c1ccc(Cl)cc1)C(Cl)(Cl)Cl | – | 74.1 µM (active)
29 | CO/N=C(/C1=NOCCO1)c1ccccc1Oc1ncnc(Oc2ccccc2Cl)c1F | inactive | –
30 | COCC(=O)N(c1c(C)cccc1C)C(C)C(=O)OC (stereo not given) | inactive | –
31 | COC(=O)c1c(C(F)F)nc(C(F)(F)F)c(C2=NCCS2)c1CC(C)C | inactive | –
32 | CCOc1nc(F)cc2nc(S(=O)(=O)Nc3c(Cl)cccc3Cl)nn12 | inactive | –
33 | CNC(=O)Oc1cccc2ccccc12 | inactive | –
34 | O=P(O)(O)CCCl | inactive | –
35 | CCCCC(O)(Cn1cncn1)c1ccc(Cl)cc1Cl (stereo not given) | inactive | –
36 | Clc1cccc(C(Cl)(Cl)Cl)n1 | inactive | –
37 | CC(C)C1(C)N=C(c2ncccc2C(=O)O)NC1=O (stereo not given) | inactive | –
38 | Nc1c(Cl)c(F)nc(OCC(=O)O)c1Cl | inactive | –
39 | CCCCC(C#N)(Cn1cncn1)c1ccc(Cl)cc1 (stereo not given) | inactive | –
40 | CCOC(=O)C(C)OC(=O)c1cc(Oc2ccc(C(F)(F)F)cc2Cl)ccc1[N+](=O)[O-] (stereo not given) | inactive | –
